Compound activity: PubChem BioAssay, National Center for Advancing Translational Sciences (NCATS)
TDP1 cell CPT – DT40-hTDP1 cell growth loss with CPT. Potency, µM (series often up to 46.2 µM), most hits filed as inhibitors. chicken DT40 Tdp1-/-;hTDP1 cells + 20 nM CPT, ATP luminescence, 48 h. 420,000 compounds, 12% hits. AID 686979; note: nearly all actives have a fitted effect of over 55% in size
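Chicken DT40 Tdp1-/- cells complemented with human TDP1, 400 cells/well, exposed to compounds plus 20 nM camptothecin for at least 48 h at 37 C; viability read as ATP content by CellTiter-Glo luminescence.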
IL1B secr inh – inhibitors of inflammasome signaling (IL-1 beta secretion); activity change, % at 57.5 µM; 360,000 compounds, 4.7% hits; THP-1 LPS/ATP IL-1B secretion, AlphaLISA, 16 h; hits give low values; in the data active = activity change below about -50%; inconclusive = mostly about -30% to -49%
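THP-1 cells pretreated 1 hr with compounds (up to 57.5 uM final), then stimulated with LPS (250 ng/mL final) plus ATP (1.25 mM final); secreted IL-1B measured by AlphaLISA after 16 hr, decreased signal indicating inhibition.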
HepG2 viability – HepG2 cytotoxicity, counter-screen for TGF-b inhibitors | HepG2 CAGA-GFP viability, ATP luminescence, 18 h | AID 588856 | Potency, µM (highest dose often 46.1 µM), hits mostly cytotoxic | 410,000 compounds, 0.76% hits
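CellTiter-Glo luminescence gave cytotoxicity after 18 hours at 37 degrees C. The cells were HepG2 CAGA-GFP in 1% FBS DMEM, stimulated with 500 pg/mL TGF-beta after compound addition. %Activity was normalised to no-cell wells (complete cell-killing) and DMSO (no toxicity), and curves were fitted and classified.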
DT40 TDP1 no CPT – qHTS for Inhibitors of human tyrosyl-DNA phosphodiesterase 1 (TDP1): qHTS in cells in absence of CPT. DT40 Tdp1-/- hTDP1 cells, no CPT, ATP luminescence, 48 h. 420,000 compounds, 15% hits. Potency, µM (series often up to 46.2 µM), actives largely listed as inhibitors. AID 686978, 2013; note: nearly all actives have a fitted effect of over 55% in size
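Seeded 400 DT40-hTDP1 cells/well (vehicle DMSO, no 20 nM CPT); pinned compounds; ≥48 hr at 37 °C; CellTiter-Glo luminescence as viability measure.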
TDP1 inh – TDP1 (human) enzyme inhibition | recombinant TDP1, AlphaScreen DNA substrate cleavage | Potency, µM (titrated, usually from 130 µM), actives largely listed as inhibitors | 350,000 compounds, 0.28% hits | AID 485290 | Q9NUW8; note: nearly all actives have a fitted effect of over 40% in size
Target sequence (Q9NUW8 whole entry, looked up): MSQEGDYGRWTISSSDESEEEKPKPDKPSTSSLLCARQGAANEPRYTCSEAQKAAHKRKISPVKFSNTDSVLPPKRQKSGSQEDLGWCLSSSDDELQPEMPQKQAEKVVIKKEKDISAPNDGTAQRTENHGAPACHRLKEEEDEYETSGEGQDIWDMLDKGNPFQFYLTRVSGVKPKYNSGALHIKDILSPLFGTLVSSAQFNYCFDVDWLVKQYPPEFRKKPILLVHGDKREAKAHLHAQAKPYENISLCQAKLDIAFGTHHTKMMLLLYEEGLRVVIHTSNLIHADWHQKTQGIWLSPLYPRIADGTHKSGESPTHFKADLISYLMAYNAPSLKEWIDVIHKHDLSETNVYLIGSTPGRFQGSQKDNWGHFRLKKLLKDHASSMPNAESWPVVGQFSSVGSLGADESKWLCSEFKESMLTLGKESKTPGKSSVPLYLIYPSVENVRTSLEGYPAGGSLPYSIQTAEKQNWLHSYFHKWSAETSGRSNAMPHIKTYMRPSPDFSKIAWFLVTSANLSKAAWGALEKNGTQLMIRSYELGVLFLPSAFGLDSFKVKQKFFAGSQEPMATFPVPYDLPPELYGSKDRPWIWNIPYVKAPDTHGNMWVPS
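Signal: AlphaScreen proximity between streptavidin donor and anti-FITC acceptor beads on intact substrate. Reaction: Tdp1 1 nM, substrate 15 nM final, 5 min RT after 15 min compound preincubation.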
TGFb inhibitor – inhibitors of TGF-b signaling | HepG2 CAGA-GFP TGF-b/SMAD3 reporter, GFP fluorescence, 18 h; TGF-beta stimulated, 500 pg/mL final | Potency, µM (series often up to 46.1 µM), usual class: inhibitors | 410,000 compounds, 1.2% hits | AID 588855; note: nearly all actives have a fitted effect of over 65% in size
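HEPG2 CAGA-GFP reporter cells (1000/well, DMEM with 1% FBS) received compounds, then recombinant TGF-beta at 500 pg/mL final for 18 hours at 37 degrees C. Per-cell GFP summed per well was normalised to unstimulated and stimulated DMSO controls before curve fitting.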
A number is an active result; . = inactive; ? = inconclusive; / = no result shown; [ ] = another dose, or the depositor's remark. Sampled rows, rich in hits. Any-hit rate of the full collection: about 19%. Unless noted, calls come from the whole dose curve; as a rule, active = well fitted curve in the direction sought with a large enough effect; inconclusive = small, poorly fitted or top-dose-only effect, or another doubt; inactive = no such curve, though single readings can be large; an effect the other way counts as inactive or inconclusive.

SMILES	TDP1 cell CPT	IL1B secr inh	HepG2 viability	DT40 TDP1 no CPT	TDP1 inh	TGFb inhibitor
COc1ccc(C2CCCN2C(=S)Nc2ccc(C)cc2Cl)cc1OC (configuration not stated)	?	.	.	16µM	.	.
CC1(C)OC(C)(C)/C(=C/Nc2ccc(O)cc2)C1=O	?	.	.	23.1µM	.	.
Cc1cccc(C)c1C(O)c1ncc(-c2ccccc2C(F)(F)F)[nH]1 (configuration not stated)	.	.	.	?	/	.
CCOC(=O)c1[nH]c2ccc(Br)cc2c1NC(=O)CCN1CCCC(C)(C)C1	?	.	.	25.9µM	.	?
CC(C)NC(=S)N/N=C1\CCCCC1C1CCCCC1 (configuration not stated)	5.8µM	.	.	2.9µM	.	?
CCOc1ccccc1C(=O)Nc1cc2c(cc1C)n(C)c(=O)c(=O)n2C	?	/	.	?	.	.
CCC(CC)C(=O)N(C)c1c(C)nc2c(OCc3ccccc3C(=O)OC)cccn12	?	.	.	16.4µM	/	.
CCOc1ccc(-c2cc3nc(C4CCN(C(=O)OC(C)(C)C)CC4)c(C(=O)Nc4ccc(C)cc4Cl)cn3n2)cc1	?	/	.	?	.	.
Cc1cc(C)nc(-n2nc(C)c3c2NC(=O)CC3c2cccc(O)c2)n1 (configuration not stated)	?	/	.	?	.	.
CN(C)C(=O)N1CCN(S(=O)(=O)c2ccc3ccccc3c2)CC1	.	.	.	?	/	.
Cc1ccc(-c2nsc(NC(=O)c3oc4cc(C)c(Cl)cc4c3C)n2)cc1	.	/	.	.	.	.
COc1cc(CN2c3ccc(Br)cc3C(=O)CS2(=O)=O)cc(OC)c1	?	/	.	?	/	11µM
COc1ccc(C(=O)Oc2cc(-c3ccc(OC)c(OC)c3)cc(=O)c3c(C)oc(C)c23)cc1	?	/	.	18µM	.	.
NC(=O)CCCSc1nc2ccccc2[nH]1	.	.	.	.	.	.
CCc1ccc(C(O)c2ncc(-c3ccccc3C(F)(F)F)[nH]2)cc1 (configuration not stated)	29µM	.	.	?	/	.
Cc1c2cnn(CC(=O)NCc3ccc(F)cc3)c(=O)c2c(C)n1Cc1ccccc1F	?	/	.	16µM	.	.
COC(=O)c1c(N)n(-c2ccc(OC)c(OC)c2)c2nc3ccccc3nc12	5.8µM	/	.	9.2µM	/	.
CCc1cccc(NC(=O)CCS(=O)(=O)c2ccc(C)cc2)c1	?	/	.	.	.	.
CC1(C)OC(=O)N(c2ccccc2)C12C=Cc1cc(Br)ccc1O2 (configuration not stated)	?	?	.	?	.	?
CC(C)CC(NS(=O)(=O)c1ccccc1)C(=O)O (configuration not stated)	.	.	.	.	.	.
O=C(C1CCCN(S(=O)(=O)c2cccc3nsnc23)C1)N1CCN(c2ccccc2F)CC1 (configuration not stated)	18µM	/	.	15µM	.	?
Brc1ccc(-c2nc(N/N=C/c3cccnc3)c3ccccc3n2)cc1	11.6µM	.	.	13µM	.	.
CC(=O)c1cccc(NC(=O)Nc2ccc3c(c2)OCO3)c1	.	?	.	.	.	.
O=C(O)C1CCN(C(=O)CSc2nc3ccccc3s2)CC1	?	.	.	?	.	.
O=C(N/N=C/c1ccncc1)c1cc(C2CC2)nc2ccccc12	.	.	.	?	.	.
SMILES	TDP1 cell CPT	IL1B secr inh	HepG2 viability	DT40 TDP1 no CPT	TDP1 inh	TGFb inhibitor
CCN(CC)CCSc1nnc2c3ccccc3n(Cc3ccccc3)c2n1	23µM	.	.	16µM	/	?
Cc1ccc(S(=O)(=O)NC(C)(C)C)cc1C(=O)OCC(=O)N1CCCC1=O	.	.	.	.	/	.
COc1ccc(S(=O)(=O)N(CC(C)C)C2CCS(=O)(=O)C2)cc1OC (configuration not stated)	.	.	.	.	.	.
C=CCn1cnc2c(c1=O)c1nc3ccccc3nc1n2-c1ccccc1	/	/	/	/	.	/
COc1ccc(O)c(/C=N/NC(=O)CSc2nnc(C)n2-c2ccccc2)c1	16µM	.	.	18µM	.	.
O=C(CCCn1c(=O)c2cccn2c2ccccc21)NCc1ccccc1Br	?	/	.	16.4µM	.	.
CCOC(=O)[C@@H]1[C@H]2COc3cc(OC)ccc3[C@@H]2N2C(=O)N(c3ccc(OC)cc3)C(=O)[C@@]12C	.	.	.	.	.	.
O=C(NCCC1=CCCCC1)c1ccc2c(c1)ncn2-c1ccc(F)c(F)c1	?	/	.	.	.	?
COc1cccc(/C=N/NC(=O)c2ccc(=O)[nH]n2)c1O	23.1µM	.	.	14.6µM	.	.
Cc1nnc(NC(=O)CSc2nccn2Cc2ccc(Cl)cc2)s1	?	/	.	?	.	.
COc1ccc(/C=C2/SC(=S)N(NS(=O)(=O)c3ccc(C)cc3)C2=O)cc1	.	-56	.	.	.[0.0935 µM]	.
COC(=O)Cc1[nH]nc2c1C(C1C=CCCC1)C(C#N)=C(N)O2 (configuration not stated)	?	-61.6	.	25.9µM	.	.
CCCCCC(=O)Nc1nc(C)c(-c2csc(Nc3cc(OC)ccc3OC)n2)s1	4.1µM	.	.	2.9µM	.	.
CCc1ccc(CN2C(=O)c3ccccc3C2C(=O)NCCc2ccc(OC)c(OC)c2)cc1 (configuration not stated)	?	/	.	?	.	.
Cn1c(CCN2CCCCC2)nc2cc(NC(=O)COc3ccc([N+](=O)[O-])cc3)ccc21	.	?	.	18µM	.	.
CCc1ccc2c(CN3CCN(S(=O)(=O)c4ccc5c(c4)OCCO5)CC3)cc(=O)oc2c1	.	.	.	?	.	.
CN(CCc1ccccc1)C(C(=O)c1ccc2c(c1)OCO2)c1nnnn1-c1ccccc1NC(=O)OC(C)(C)C (configuration not stated)	15µM	.	/	16µM	/	/
COc1ccc(C(=O)ON=C2C=C(C)C(=O)C(C)=C2)cc1	13µM	?	.	23µM	.	.
Cc1ccc2cc(F)ccc2n1	.	.	/	.	/	/
CCC(C)C(=O)Nc1cccc(SC)c1 (configuration not stated)	/	/	/	/	.	/
O=C(Nc1cccc([N+](=O)[O-])c1)C12CC3CC(C1)CC(n1cnc([N+](=O)[O-])n1)(C3)C2	26µM	.	.	?	.	.
